An excerpt weighted towards active compounds, which were near 3.6% of everything screened.
KKLEB cytotox = cytotoxicity in KKLEB CF airway cells, primary screen, cytotoxicity control for CF NF-kB inhibitor project, cell-based, uHTS, fluorescence assay plates; KKLEB CF airway cells viability, ATPlite luminescence, overnight; active compounds read low; cells stimulated with P. aeruginosa culture filtrate; activity change (cytotoxicity), % at 5 µM; actives 0.36% (n = 360,000);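 active = corrected activity change at or below -50% at 5 µM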
CF NFkB block = inhibitors of PAF-induced NF-kB signaling, primary screen, cell-based, GFP fluorescence, uHTS | KKLEB NF-kB-GFP reporter, GFP fluorescence overnight | inhibition, % at 5 µM | actives 0.86% (n = 360,000) | AID 588850, 2011;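 active = at least 50% inhibition at 5 µM, scaled per plate between neutral and stimulator controls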;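 also: PAF is a Pseudomonas aeruginosa culture filtrate used as stimulus; plate controls were PAF-stimulated DMSO wells for no effect and unstimulated DMSO wells for full effect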
Peg3 promoter = Peg3 promoter-driven luciferase inhibitors, primary screen, cell-based, HeLa, luciferase luminescence. HeLa PEG-Prom luciferase reporter, overnight. inhibition, % at 20 µM. actives 1.7% (n = 360,000);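 active = inhibition of at least 50% at 20 µM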
HSP90 inh = HSP90 inhibitors, primary screen, cell lysate, luminescence; Rabbit reticulocyte lysate, luciferase refolding luminescence, 3 h; inhibition, % at 5.6 µM; actives 0.91% (n = 290,000);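 active = inhibition above the screen-wide mean plus 3 SD, computed separately per campaign, cut at about 16% in these data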;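 also: 0% = DMSO wells and 100% = 60 µM geldanamycin wells; inhibitors lower the luminescence because luciferase stays unfolded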
Mdm2 MdmX PPI = inhibitors of human Mdm2-MdmX association, primary screen, cell-based, luminescence, split luciferase, SaOS-2, uHTS; SaOS-2 split-luciferase Mdm2/MdmX complementation; actives 3% (n = 330,000); Protein Mdm4 (Homo sapiens) + E3 ubiquitin-protein ligase Mdm2 (Homo sapiens), …; inhibition, % at 8 µM;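 active = inhibition of at least 50% at 8 µM in the primary screen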
Target sequence (O15151 whole entry, looked up): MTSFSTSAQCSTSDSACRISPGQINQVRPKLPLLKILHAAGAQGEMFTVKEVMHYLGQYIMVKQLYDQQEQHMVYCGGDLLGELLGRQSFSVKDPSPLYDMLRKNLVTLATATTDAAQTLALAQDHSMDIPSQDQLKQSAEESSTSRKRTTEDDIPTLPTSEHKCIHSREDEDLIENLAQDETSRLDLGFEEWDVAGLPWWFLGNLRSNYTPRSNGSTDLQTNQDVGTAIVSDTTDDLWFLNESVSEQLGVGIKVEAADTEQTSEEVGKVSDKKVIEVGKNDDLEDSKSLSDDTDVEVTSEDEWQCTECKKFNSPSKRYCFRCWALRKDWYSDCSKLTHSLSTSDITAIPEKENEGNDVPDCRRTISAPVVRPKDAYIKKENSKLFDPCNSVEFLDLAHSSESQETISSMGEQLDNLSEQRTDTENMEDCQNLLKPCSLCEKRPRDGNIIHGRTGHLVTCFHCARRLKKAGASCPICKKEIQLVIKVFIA
Target sequence (Q00987 whole entry, looked up): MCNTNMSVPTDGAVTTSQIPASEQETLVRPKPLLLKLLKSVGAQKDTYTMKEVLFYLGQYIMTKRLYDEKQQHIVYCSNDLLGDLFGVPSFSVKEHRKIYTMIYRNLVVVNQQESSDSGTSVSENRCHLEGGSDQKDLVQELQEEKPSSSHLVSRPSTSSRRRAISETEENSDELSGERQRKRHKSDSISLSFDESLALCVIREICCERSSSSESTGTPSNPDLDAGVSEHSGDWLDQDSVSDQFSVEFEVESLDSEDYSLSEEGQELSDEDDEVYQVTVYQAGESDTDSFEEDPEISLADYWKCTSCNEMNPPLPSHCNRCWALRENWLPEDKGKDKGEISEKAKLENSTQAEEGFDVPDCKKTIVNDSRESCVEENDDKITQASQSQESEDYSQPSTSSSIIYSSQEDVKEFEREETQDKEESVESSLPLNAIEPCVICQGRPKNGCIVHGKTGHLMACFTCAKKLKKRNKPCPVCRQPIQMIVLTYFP
LGR2 antag = inhibitors of bursicon-induced LGR2 CRE-luciferase signal, primary screen, cell-based, HEK293, CRE-luciferase reporter, bursicon stimulation | inhibition, % at 9.99 µM | actives 0.35% (n = 380,000) | bursicon-stimulated, 4 h;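 active = drop in luminescence signal, shown as inhibition above about 50% in the replicate tests, limit read from the data, passing the limit was not always enough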;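 also: agonist challenge used bursicon conditioned medium at about half maximal strength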
Mdm2 MdmX conf = Mdm2-MdmX complex disruptors, retested hits, confirmation, luminescence, single concentration; shares compounds with Mdm2 MdmX PPI; Mdm2-MdmX binding, luminescent assay; inhibition, % at 8 µM; actives 55% (n = 10,000); AID 489028, 2010; in the data active = inhibition above about 40%
FLuc counter = full-length luciferase signal inhibition, confirmation, counter-screen for Mdm2/MdmX interaction inhibitor project, cell-based, single concentration, SaOS-2 | shares compounds with Mdm2 MdmX PPI | AID 504607, 2011 | actives 77% (n = 6,200) | SaOS-2 full-length luciferase counterscreen, luminescence | inhibition, % at 8 µM;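 active = mean inhibition at 8 µM reaching about 37%, which flags the compound as non-specific, limit read from the data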;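 also: p53-null SaOS-2 cells with luciferase driven by a doxycycline-inducible promoter; compound on cells about two nights before reading with doxycycline added after day one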
* hit, by the source's call; . = no result given.

SMILES	KKLEB cytotox	CF NFkB block	Peg3 promoter	HSP90 inh	Mdm2 MdmX PPI	LGR2 antag	Mdm2 MdmX conf	FLuc counter
COc1ccc2nc(-c3ccc(CN4CCC(n5c(=O)[nH]c6ccccc65)CC4)cc3)c(-c3ccccc3)nc2c1	.	.	.	.	.	15.8	.	.
COc1cc2c(cc1OC)-c1c3c(cc4c1[C@@H](C2)N(C)CC4)OCO3	-28.5	-368.6	60.6*	-0.5	53.8*	6.1	47.9*	39.8*
COc1cccc(-n2c(/C=C/c3ccc(O)c(O)c3)nc3ccccc3c2=O)c1	2.9	-45.1	35.5	0.1	45.2	31.8	.	.
CCCCn1c(=O)c(C(=O)Nc2cnccn2)c(O)c2ccccc21	-5.5	-9.0	21.9	6.1	57.2*	.	28.8	88.5*
N#Cc1cccc(-c2ccc([C@H]3[C@@H](CO)N4CCCCN(C(=O)Cc5cccnc5)C[C@H]34)cc2)c1	.	.	.	.	.	8.6	.	.
CC[n+]1c(/C=C/N(C)c2ccccc2)sc2ccc(Cl)cc21	-45.3	26.7	34.6	0.2	52.0*	12.1	30.9	.
COC(=O)[C@H]1[C@H](CO)[C@H]2Cn3c(ccc(-c4cccnc4)c3=O)[C@@H]1N2CCc1ccccc1	.	.	.	.	.	4.8	.	.
COC(=O)C(Cc1ccc(N(CCCl)CCCl)cc1)N=Cc1ccccc1O (centres undefined)	-48.5	75.2*	97.0*	-0.2	92.7*	-26.0	83.1*	59.2*
C[C@@H]1O[C@@H](O[C@@H]2C=C3CC[C@@H]4C(CC[C@]5(C)[C@@H](c6ccc(=O)oc6)CC[C@]45O)[C@@]3(C)CC2)[C@H](O)[C@H](O)[C@H]1O (some centres undefined)	-76.2*	89.3*	107.0*	.	86.9*	86.0*	69.7*	16.6
O=c1[nH]c(=O)n(-c2ccccc2)c(O)c1/C=C1/C(c2ccccc2)=Nc2ccccc21	-18.6	59.6*	-51.0	-5.3	60.9*	5.9	62.4*	75.2*
CN1C(=O)/C(=C/c2cccn2-c2ccc3ccccc3c2)C(=O)NC1=S	4.7	41.1	92.3*	6.0	100.5*	.	23.6	.
CCOc1cccc(CNCCc2c(C)[nH]c3ccc(OC(F)(F)F)cc23)c1O	-28.6	24.3	107.0*	1.2	98.3*	12.4	85.5*	29.9
C[C@@H]1C[C@H]2OC(=O)C3(CO3)[C@H]2[C@H](O)[C@]2(C)C(=O)C3OC3[C@@H]12 (some centres undefined)	.	.	.	.	51.4*	.	35.6	21.1
Cc1cccc(CN2CCCN(Cc3ccc(Cl)cc3)S2(=O)=O)c1	-6.0	-2.1	6.0	0.4	-19.9	7.3	.	.
COC(=O)C(C)Oc1cc(C)cc2oc(=O)c3c(c12)CCCC3 (centres undefined)	-3.0	-15.5	2.5	3.4	16.6	.	.	.
COC12C(COC(N)=O)C3=C(C(=O)C(C)=C(N)C3=O)N1CC1C2N1C (centres undefined)	11.8	-27.6	-20.9	12.6	74.4*	0.7	38.9	.
CC=Cc1ccc2n(c1=O)C[C@@H]1[C@@H](CO)[C@H](C(=O)OC)[C@H]2N1CC1CCOCC1 (mixture of isomers)	.	.	.	.	.	4.0	.	.
CN(C)c1ccc(/C=C/C=C/c2sc3ccccc3[n+]2C)cc1	-9.3	22.2	28.5	0.8	82.3*	26.8	61.6*	44.8*
Cc1ccc(OC(=O)N(C)C[C@@H]2OCc3ccccc3-c3c(n(C)c4ccccc34)C(=O)N([C@@H](C)CO)C[C@@H]2C)cc1	.	.	.	.	.	21.9	.	.
COc1cc2c(cc1O)C[C@H]1NCCc3cc4c(c-2c31)OCO4	16.6	-315.0	43.9	6.3	61.0*	12.3	39.0	41.0*
COc1ccccc1OP(=O)(Nc1cccnc1)Oc1ccccc1OC	-12.0	33.2	44.7	1.3	50.7*	6.3	48.1*	74.4*
CC[n+]1c(/C=C/C=C/c2ccc(N(C)C)cc2)sc2ccccc21	18.0	-26.4	64.9*	2.3	88.1*	35.7	83.8*	17.2
COc1ccc(C#Cc2ccc([C@H]3[C@@H](CO)N4CCCCN(C(=O)Cc5ccncc5)C[C@@H]34)cc2)cc1	.	.	.	.	.	-10.8	.	.
COc1ccc(C#Cc2ccc([C@H]3[C@H]4CN(C(=O)Cc5ccncc5)CCCCN4[C@H]3CO)cc2)cc1	.	.	.	.	.	-0.1	.	.
CCC1C=CC=CC[C@H](C)[C@@H](O)[C@](C)(O)C(=O)[C@@H](C)[C@H](O)[C@@H](C)C(=O)[C@H](C)[C@@H](O)[C@H](C)C=CC(=O)OC2[C@@H](C)C(CC1)OC1(CC[C@@H](C)C(C[C@H](C)O)O1)[C@@H]2C (some centres undefined)	.	.	.	.	100.4*	.	55.8*	49.6*
SMILES	KKLEB cytotox	CF NFkB block	Peg3 promoter	HSP90 inh	Mdm2 MdmX PPI	LGR2 antag	Mdm2 MdmX conf	FLuc counter
CCN1[C@@H]2Cn3c(ccc(-c4cccc(OC)c4)c3=O)[C@H]1[C@@H](C(=O)OC)[C@@H]2CO	.	.	.	.	.	6.6	.	.
CN(C)c1ccc(/C=C/c2cc[n+](C)c3ccccc23)cc1	1.9	-114.1	30.9	1.6	.	33.1	.	.
C[C@@H]1CN([C@H](C)CO)C(=O)c2c(c3ccccc3n2C)-c2ccccc2CO[C@@H]1CN(C)C(=O)Oc1ccccc1	.	.	.	.	.	18.1	.	.
Cc1[nH]c2ccc(OC(F)(F)F)cc2c1CCNCc1ccc(Cl)cc1	-13.0	14.7	111.2*	-0.6	82.6*	-1.1	50.6*	47.6*
COc1cc(O)cc2c1C(=O)OC(C)CCCC(=O)CCC/C=C\2 (centres undefined)	-17.2	21.9	-9.8	-2.6	9.5	-3.7	.	.
CCOC(=O)C1CCN(/C=C2/C(=O)NC(=S)N(c3ccccc3F)C2=O)CC1	3.4	-2.8	3.1	2.0	-12.4	-25.0	.	.
Brc1ccc2c(c1)C(OC1CN3CCC1CC3)c1ccccc1CS2 (centres undefined)	-24.3	20.2	109.7*	-4.0	80.2*	5.8	66.8*	33.8
CC=Cc1ccc2n(c1=O)C[C@@H]1[C@@H](CO)[C@H](C(=O)O)[C@H]2N1S(=O)(=O)c1ccccc1F (mixture of isomers)	.	.	.	.	.	-13.2	.	.
COC(=O)C(C)Oc1cc(C)cc2oc(=O)c3c(c12)CCC3 (centres undefined)	-2.3	-67.1	-12.6	3.1	52.3*	.	27.2	.
CCC(=O)N1[C@@H]2c3ccc(C4=CCCC4)c(=O)n3C[C@H]1[C@H](CO)[C@H]2C(=O)OC	.	.	.	.	.	-9.2	.	.

Bioassay records deposited in PubChem by several laboratories.
